# Measurements published in PMC7862700, “An all-to-all approach to the identification of sequence-specific readers for epigenetic DNA modifications on cytosine”.
# How the values were obtained:
# Assay in all cases: DAPPL (digital affinity profiling via proximity ligation, sequencing); 10 mM Tris-HCl pH 7.5, 50 mM NaCl, 1 mM DTT, 4% glycerol, room temperature, 30 min; GST-TFs on glutathione beads, 16-mer random dsDNA library, 0.1% formaldehyde crosslink after washing; high values mean tight binding
# [1] = target: T1, FEV (Homo sapiens, UniProt Q99581 1-238); conditions: protein: recombinant; tags: N-terminal GST; dsDNA, one strand shown
# T1 sequence: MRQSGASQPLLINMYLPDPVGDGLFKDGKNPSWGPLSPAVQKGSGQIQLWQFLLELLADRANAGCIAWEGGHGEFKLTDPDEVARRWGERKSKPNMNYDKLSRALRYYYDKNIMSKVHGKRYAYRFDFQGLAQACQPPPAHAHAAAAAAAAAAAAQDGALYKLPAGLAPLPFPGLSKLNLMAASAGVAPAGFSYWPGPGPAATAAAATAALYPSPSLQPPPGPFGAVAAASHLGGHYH
# How it was run: (§1)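 A tag-only sample was pooled with DNA-barcoded human transcription factors that had been expressed in yeast as GST fusions and captured on glutathione beads. The pools were incubated for 30 min at room temperature with 200 nmole of a random double-stranded 16-mer DNA library in Tris/NaCl/DTT/glycerol buffer, then washed, crosslinked with 0.1% formaldehyde, proximity-ligated (BsaI/T4 ligase, 1 h, 37 °C), PCR-amplified and sequenced on an Illumina NextSeq500. Binding signal is each hexamer's read frequency for a factor divided by its frequency for the tag-only sample.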
# [2] = target: ETV5 (Homo sapiens, UniProt P41161 1-510); conditions: protein: recombinant; tags: N-terminal GST; dsDNA, one strand shown
# ETV5, sequence (P41161 whole entry): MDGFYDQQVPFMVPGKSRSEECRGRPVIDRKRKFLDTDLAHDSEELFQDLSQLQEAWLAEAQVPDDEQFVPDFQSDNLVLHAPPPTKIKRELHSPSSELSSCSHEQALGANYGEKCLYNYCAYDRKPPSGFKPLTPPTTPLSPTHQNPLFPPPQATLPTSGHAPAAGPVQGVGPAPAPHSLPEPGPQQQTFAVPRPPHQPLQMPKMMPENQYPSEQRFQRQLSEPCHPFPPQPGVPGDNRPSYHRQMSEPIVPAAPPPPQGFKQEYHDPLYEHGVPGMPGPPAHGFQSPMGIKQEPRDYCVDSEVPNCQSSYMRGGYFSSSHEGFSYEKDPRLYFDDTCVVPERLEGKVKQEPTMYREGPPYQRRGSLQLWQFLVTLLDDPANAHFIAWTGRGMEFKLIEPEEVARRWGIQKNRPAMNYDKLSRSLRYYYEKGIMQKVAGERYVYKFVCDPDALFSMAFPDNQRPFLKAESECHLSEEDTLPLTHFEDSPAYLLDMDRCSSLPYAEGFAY
# How it was run: as §1
# [3] = target: HSF1 (Homo sapiens, UniProt Q00613 1-529); conditions: protein: recombinant; tags: N-terminal GST; chain copies: 3; dsDNA, one strand shown
# HSF1, sequence (Q00613 whole entry): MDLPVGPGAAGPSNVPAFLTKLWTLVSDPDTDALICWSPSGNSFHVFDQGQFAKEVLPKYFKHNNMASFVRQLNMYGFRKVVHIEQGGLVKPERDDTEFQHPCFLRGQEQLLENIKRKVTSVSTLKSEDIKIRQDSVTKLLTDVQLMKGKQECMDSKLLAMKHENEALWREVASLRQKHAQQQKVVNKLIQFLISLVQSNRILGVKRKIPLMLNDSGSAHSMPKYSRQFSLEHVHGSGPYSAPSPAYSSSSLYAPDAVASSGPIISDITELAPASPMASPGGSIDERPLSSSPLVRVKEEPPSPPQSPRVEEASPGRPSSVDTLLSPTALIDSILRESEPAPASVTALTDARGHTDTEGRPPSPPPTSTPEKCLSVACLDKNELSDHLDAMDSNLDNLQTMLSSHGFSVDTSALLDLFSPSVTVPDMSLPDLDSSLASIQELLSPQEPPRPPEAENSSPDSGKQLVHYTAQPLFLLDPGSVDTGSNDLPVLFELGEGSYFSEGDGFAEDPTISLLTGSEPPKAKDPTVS
# How it was run: as §1
# [4] = target: T2, SPIC (Homo sapiens, UniProt Q8N5J4 1-248); conditions: protein: recombinant; tags: N-terminal GST; dsDNA, one strand shown
# T2 sequence: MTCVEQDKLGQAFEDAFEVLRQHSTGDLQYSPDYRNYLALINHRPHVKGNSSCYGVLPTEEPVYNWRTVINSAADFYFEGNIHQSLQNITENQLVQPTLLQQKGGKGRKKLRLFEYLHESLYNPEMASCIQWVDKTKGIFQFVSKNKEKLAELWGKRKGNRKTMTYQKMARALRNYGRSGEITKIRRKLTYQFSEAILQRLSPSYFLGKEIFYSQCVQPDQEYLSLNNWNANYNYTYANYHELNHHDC
# How it was run: as §1
# [5] = target: ELF4 (Homo sapiens, UniProt Q99607 1-663); conditions: protein: recombinant; tags: N-terminal GST; dsDNA, one strand shown
# ELF4, sequence (Q99607 whole entry): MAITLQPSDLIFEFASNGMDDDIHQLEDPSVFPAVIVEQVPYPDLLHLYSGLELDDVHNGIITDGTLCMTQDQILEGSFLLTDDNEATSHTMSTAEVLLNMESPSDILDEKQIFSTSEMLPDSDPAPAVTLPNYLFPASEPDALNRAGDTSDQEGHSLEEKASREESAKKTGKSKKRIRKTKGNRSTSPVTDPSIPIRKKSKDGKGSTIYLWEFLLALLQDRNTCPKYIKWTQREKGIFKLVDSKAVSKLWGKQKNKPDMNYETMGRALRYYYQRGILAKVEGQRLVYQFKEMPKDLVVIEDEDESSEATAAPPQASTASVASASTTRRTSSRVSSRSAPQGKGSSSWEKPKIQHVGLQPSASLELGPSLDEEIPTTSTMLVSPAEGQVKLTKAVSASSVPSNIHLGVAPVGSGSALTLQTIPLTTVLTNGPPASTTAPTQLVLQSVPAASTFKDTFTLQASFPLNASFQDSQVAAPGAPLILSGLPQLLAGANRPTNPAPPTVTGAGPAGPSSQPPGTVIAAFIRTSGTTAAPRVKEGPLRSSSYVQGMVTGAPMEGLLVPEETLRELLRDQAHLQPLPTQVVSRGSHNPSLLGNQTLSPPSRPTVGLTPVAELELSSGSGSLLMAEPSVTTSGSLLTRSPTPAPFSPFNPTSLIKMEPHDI
# How it was run: as §1
# [6] = target: T3, ELK4 (Homo sapiens, UniProt P28324-2 1-405); conditions: protein: recombinant; tags: N-terminal GST; dsDNA, one strand shown
# T3 sequence: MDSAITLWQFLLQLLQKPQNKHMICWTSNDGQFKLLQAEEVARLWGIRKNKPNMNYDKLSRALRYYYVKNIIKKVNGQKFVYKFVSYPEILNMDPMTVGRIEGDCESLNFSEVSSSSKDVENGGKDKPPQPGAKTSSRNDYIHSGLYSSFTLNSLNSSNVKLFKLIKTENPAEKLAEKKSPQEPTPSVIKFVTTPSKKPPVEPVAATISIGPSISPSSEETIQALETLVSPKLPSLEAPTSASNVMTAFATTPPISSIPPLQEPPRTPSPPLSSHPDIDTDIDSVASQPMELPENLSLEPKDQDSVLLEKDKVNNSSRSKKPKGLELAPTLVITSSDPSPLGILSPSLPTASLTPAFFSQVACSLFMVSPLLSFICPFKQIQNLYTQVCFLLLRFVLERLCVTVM
# How it was run: as §1
# [7] = target: T4, ETV2 (Homo sapiens, UniProt O00321 1-342); conditions: protein: recombinant; tags: N-terminal GST; dsDNA, one strand shown
# T4 sequence: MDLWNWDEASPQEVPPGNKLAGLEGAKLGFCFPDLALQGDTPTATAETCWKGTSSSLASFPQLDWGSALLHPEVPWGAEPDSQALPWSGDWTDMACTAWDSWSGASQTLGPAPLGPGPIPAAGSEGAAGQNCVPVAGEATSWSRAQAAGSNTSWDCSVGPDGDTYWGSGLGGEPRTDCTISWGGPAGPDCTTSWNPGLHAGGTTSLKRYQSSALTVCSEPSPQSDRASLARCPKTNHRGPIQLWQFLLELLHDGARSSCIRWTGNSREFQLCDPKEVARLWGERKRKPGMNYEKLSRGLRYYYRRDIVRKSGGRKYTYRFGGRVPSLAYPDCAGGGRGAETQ
# How it was run: as §1
# [8] = target: T5, ELF3 (Homo sapiens, UniProt P78545 1-371); conditions: protein: recombinant; tags: N-terminal GST; dsDNA, one strand shown
# T5 sequence: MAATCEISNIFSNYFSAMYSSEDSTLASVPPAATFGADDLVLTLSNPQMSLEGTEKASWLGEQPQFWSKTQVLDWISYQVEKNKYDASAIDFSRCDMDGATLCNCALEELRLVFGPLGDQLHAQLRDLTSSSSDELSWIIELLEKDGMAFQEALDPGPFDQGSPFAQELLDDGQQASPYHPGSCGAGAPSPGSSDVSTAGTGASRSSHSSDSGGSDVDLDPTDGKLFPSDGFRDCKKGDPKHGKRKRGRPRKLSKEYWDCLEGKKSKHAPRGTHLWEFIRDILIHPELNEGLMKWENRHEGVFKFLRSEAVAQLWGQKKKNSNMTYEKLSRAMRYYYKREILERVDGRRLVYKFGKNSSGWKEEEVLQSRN
# How it was run: as §1
# [9] = target: CRX (Homo sapiens, UniProt O43186 1-299); conditions: protein: recombinant; tags: N-terminal GST; dsDNA, one strand shown
# CRX, sequence (O43186 whole entry): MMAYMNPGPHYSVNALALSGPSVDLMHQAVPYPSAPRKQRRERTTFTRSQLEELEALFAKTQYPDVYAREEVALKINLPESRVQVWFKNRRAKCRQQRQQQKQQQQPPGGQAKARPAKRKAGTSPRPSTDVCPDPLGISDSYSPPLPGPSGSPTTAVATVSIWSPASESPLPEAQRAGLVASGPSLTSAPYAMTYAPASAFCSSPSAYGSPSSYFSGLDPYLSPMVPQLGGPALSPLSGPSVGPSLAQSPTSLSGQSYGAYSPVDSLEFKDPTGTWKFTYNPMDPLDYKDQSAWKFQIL
# How it was run: as §1
# [10] = target: ETV1 (Homo sapiens, UniProt P50549 1-477); conditions: protein: recombinant; tags: N-terminal GST; dsDNA, one strand shown
# ETV1, sequence (P50549 whole entry): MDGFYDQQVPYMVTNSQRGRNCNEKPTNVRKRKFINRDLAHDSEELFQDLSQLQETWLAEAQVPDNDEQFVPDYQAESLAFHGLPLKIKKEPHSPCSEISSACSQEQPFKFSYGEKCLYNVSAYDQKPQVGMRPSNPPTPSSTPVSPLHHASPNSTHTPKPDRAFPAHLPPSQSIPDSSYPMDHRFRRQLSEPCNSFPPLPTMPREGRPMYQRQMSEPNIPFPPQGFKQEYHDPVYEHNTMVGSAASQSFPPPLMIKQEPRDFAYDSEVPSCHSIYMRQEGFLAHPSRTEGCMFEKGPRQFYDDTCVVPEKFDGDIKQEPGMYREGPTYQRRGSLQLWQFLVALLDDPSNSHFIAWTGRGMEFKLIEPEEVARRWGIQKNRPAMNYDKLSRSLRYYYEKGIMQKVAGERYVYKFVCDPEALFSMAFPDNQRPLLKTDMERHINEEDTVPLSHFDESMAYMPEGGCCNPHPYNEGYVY
# How it was run: as §1
sequence,measurement,setting,value
CTTCTA,binding signal,[1],"1.4 fold enrichment (6-mer frequency, TF over GST control)"
same,binding signal,[2],"1.46 fold enrichment (6-mer frequency, TF over GST control)"
same,binding signal,[3],"3.31 fold enrichment (6-mer frequency, TF over GST control)"
same,binding signal,[4],"1.28 fold enrichment (6-mer frequency, TF over GST control)"
same,binding signal,[5],"1.38 fold enrichment (6-mer frequency, TF over GST control)"
same,binding signal,[6],"1.53 fold enrichment (6-mer frequency, TF over GST control)"
same,binding signal,[7],"1.49 fold enrichment (6-mer frequency, TF over GST control)"
same,binding signal,[8],"1.42 fold enrichment (6-mer frequency, TF over GST control)"
same,binding signal,[9],"1.87 fold enrichment (6-mer frequency, TF over GST control)"
same,binding signal,[10],"1.49 fold enrichment (6-mer frequency, TF over GST control)"
